KCNH2 3.1 inh – blocks the human KCNH2 3.1 channel isoform; U2OS KCNH2 3.1, thallium flux FluxOr; active compounds read low; activity change, % (tested at about 1.8 µM); 340,000 compounds, 0.95% hits;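 active = maximum activity change below -70%; inconclusive = maximum activity change from -70% to -50%; inactive = maximum activity change above -50%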;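 note: thallium influx rate constant from kinetic fluorescence after stimulation buffer; % is set by controls: 0 for no effect and ±100 for the full control effect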
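Measured as rate of thallium-driven FluxOr signal in transduced U2OS cells carrying the 3.1 channel, read kinetically for 2 min upon stimulation; values are rate constants scaled to DMSO control wells.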
GRP78 ERSR act – inducers of ER stress response in human glioma cells. U87-MG GRP78 promoter luciferase reporter, 16 h. Potency, µM, inactives show at the top dose activation, usual class: activators. 420,000 compounds, 0.02% hits; note: potency is the fitted concentration of half-maximal effect; series mostly up to about 76 µM; % of control where 0% means no effect; nearly all actives have a fitted effect of over 35% in size
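ERSR induction read as luciferase luminescence (Bright-Glo, 10 min at room temperature) in stably transfected human U87-MG glioma cells exposed to compounds for 16 h, using GRP78 as sensor.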
KCNH2 WT inh – blocks the wildtype human KCNH2 potassium channel. 340,000 compounds, 0.37% hits. activity change, % at 1.84 µM. Q12809. U2OS, BacMam KCNH2, thallium flux FluxOr; active compounds read low;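 active = maximum activity change below -70%; inconclusive = maximum activity change between -70% and -50%; inactive = maximum activity change above -50%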; note: % is set by controls: 0 for no effect and ±100 for the full control effect
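U2OS cells transduced with wild-type KCNH2 virus are loaded with FluxOr dye for 45 min, and thallium flux is measured in kinetic reads before and after stimulation buffer. Rate constants are normalized to DMSO controls.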
RXFP1 ag – RXFP1 (human) receptor agonism. HEK293T-RXFP1 cAMP TR-FRET, 30 min; response scale: percent of porcine relaxin response, buffer zero. Potency, µM (series often up to 57.5 µM), for inactives: top-dose activation, usual class: activators. 370,000 compounds, 0.3% hits; note: potency is the fitted concentration of half-maximal effect; % is set by controls: 0 for no effect and ±100 for the full control effect; nearly all actives have a fitted effect of over 60% in size
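Agonist response is measured as cAMP accumulation in an RXFP1-transfected HEK293T line under PDE4 inhibition. Values are scaled between buffer-only and 29 nM porcine relaxin, and EC50s come from standard Hill equation fits.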
RXFP1 antag – RXFP1 (human) relaxin receptor antagonism; 350,000 compounds, 0.59% hits; AID 1259400; activity change, negative = inhibition, % at 57.5 µM; HEK293-RXFP1, relaxin-stimulated cAMP HTRF, 30 min; active compounds read low; Q9HBX9;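 active = activity change of -60% or lower, but not beyond a set lower limit; inconclusive = change between -60% and -40%, or beyond the set limit; inactive = change above -40%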; note: % is set by controls: 0 for no effect and ±100 for the full control effect
PTHR1 agonist – PTHR1 (human) receptor agonism; 410,000 compounds, 0.075% hits; HEK293 GP2 PTHR1 cells, GloSensor cAMP luminescence, 1 h; AID 743266; Potency, µM (highest dose often 115 µM), for the others: at the top dose activation, most hits filed as activators; Q03431; note: potency is the fitted concentration of half-maximal effect; nearly all actives have a fitted effect of over 55% in size
Target sequence (Q03431 whole entry, looked up): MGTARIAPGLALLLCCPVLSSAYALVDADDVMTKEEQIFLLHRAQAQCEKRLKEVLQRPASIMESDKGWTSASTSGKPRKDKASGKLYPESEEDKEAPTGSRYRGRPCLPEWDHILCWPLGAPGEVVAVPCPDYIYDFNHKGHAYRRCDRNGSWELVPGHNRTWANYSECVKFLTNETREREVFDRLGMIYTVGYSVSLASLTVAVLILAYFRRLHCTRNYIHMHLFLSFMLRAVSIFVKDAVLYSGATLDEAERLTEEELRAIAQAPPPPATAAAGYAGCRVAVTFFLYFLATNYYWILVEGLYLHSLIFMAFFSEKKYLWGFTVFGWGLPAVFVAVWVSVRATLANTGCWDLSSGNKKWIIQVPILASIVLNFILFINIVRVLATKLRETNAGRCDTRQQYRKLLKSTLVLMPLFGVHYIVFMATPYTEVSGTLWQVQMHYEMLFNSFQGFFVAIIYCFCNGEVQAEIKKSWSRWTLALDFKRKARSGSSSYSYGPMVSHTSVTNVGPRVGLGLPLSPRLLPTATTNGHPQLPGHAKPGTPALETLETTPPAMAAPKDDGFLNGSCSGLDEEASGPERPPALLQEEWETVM
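HEK-293-derived GP2 cells expressing PTHR1 and a GloSensor cAMP reporter, 3,000/well, plated overnight, given luciferin plus IBMX (each 0.5 mM as added) for 1 h at 37 °C, then compound for 1 h at 37 °C. Luminescence was read after 15 min at room temperature.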
The depositor's hits bear a star; i = inactive; ? = inconclusive; / = not tested or not shown; ! = not active in a repeat; [ ] = dose if it differs, or a comment. Most compounds without a hit are left out; they make up all but 1.4% or so of the library. Unless noted, calls come from the whole dose curve; as a rule, active = well fitted curve in the direction sought with a large enough effect; inconclusive = small, poorly fitted or top-dose-only effect, or another doubt; inactive = no such curve, though single readings can be large; an effect the other way counts as inactive or inconclusive.

SMILES | KCNH2 3.1 inh | GRP78 ERSR act | KCNH2 WT inh | RXFP1 ag | RXFP1 antag | PTHR1 agonist
COc1ccc(Br)cc1C(=O)Nc1ccccc1N1CCN(C(=O)c2ccccc2)CC1 | 16.5 | -4.2% | -84.5* | -1.1% | -15.8 | i
O=[N+]([O-])c1c(NCCCO)cc(Sc2nc3ccccc3s2)c2nonc12 | -5.7 | -14.7% | -11.7 | -1.1% | -73.2* | 0.5%
Cc1cccc(-n2c(N)cc(=O)nc2SCC(=O)Nc2ccccc2)c1 | -178.9* | 2.8% | -143.7* | 0.7% | -6.3 | i
CCCc1nnc(NC(=O)c2nc(S(=O)(=O)Cc3cccc(C)c3)ncc2Cl)s1 | -17.9 | -16.5% | -6.7 | -1.1% | -36.5 | -95.9%
COc1ccc(-n2c(=O)c(C)nc3cnc(OC)nc32)cc1 | / | -2.9% | / | / | / | /
O=C(NCc1ccccc1)C(=O)NCC(c1cccnc1)N1CCN(c2ccccc2)CC1 (stereo unspecified) | / | -3.4% | / | -0.3% | -13.9 | -44.5%
Cc1cccc(NC(=O)COc2ccc3c(c2)CCC3)n1 | -17.2 | 2.3% | -4.0 | 0.7% | -14.3 | -13.3%
Cc1cccc(CCNS(=O)(=O)c2ccc(S(=O)(=O)N3CCC(C)CC3)cc2)c1 | -78.8* | 4.5% | -5.8 | / | 3.4 | -19.0%[57.5 µM]
CCCCC[C@@H](C)N1C[C@@H](COCc2ccccc2)Oc2cc(N3CC[C@@H](O)C3)ccc2S1(=O)=O | / | / | / | / | / | i
CSc1nc(N2CCN(Cc3ccc4c(c3)OCO4)CC2)c2ccccc2n1 | -73.3* | -4.5% | -1.0 | -0.8% | 3.7 | -4.3%
Cc1sc2nc(-c3ccncc3)[nH]c(=O)c2c1-c1ccccc1 | / | / | / | 6.5% | / | /
COc1ccc(NC(=O)CSc2nnnn2C)cc1S(=O)(=O)N1CCCCC1 | 12.6 | -4.0% | -9.0 | 3.7% | -82.0* | i
CCOC(=O)CC(NC(=O)CCc1c(C)nc2c(-c3ccccc3)c(C)nn2c1C)c1ccc(OC(C)C)cc1 (stereo unspecified) | / | -4.2% | / | -0.6% | / | -64.2%
COc1ccc(NC(=S)Nc2ccc3snnc3c2)cc1 | -83.0* | -2.2% | 3.9 | 2.0% | 2.3 | -25.7%
O=C(CCS(=O)(=O)c1nc(-c2cccs2)cc(C(F)(F)F)n1)Nc1ccc(F)c(Cl)c1 | / | -10.7% | / | 0.2% | -60.2* | -37.1%
O=C(c1cc(F)cc2c1OCOC2)N1CCN(c2ccc(F)cc2)CC1 | -11.1 | -2.6% | -3.5 | -0.3% | 19.0 | i
CCOc1cc(/C=C(\CC(=O)O)c2nc3ccccc3s2)ccc1OCC(=O)Nc1cccc(C(F)(F)F)c1 | -25.8 | -0.9% | -258.1* | / | -8.6 | -5.5%
O=C(N/N=C/c1ccccc1)C(=O)N/N=C/c1ccccc1 | -4.3 | -0.3% | 1.6 | 1.1% | -5.7 | -5.0%
S=c1[nH]cnc2scc(-c3ccc(Br)cc3)c12 | 0.2 | -6.6% | -84.0* | 25.6% | -19.6 | -16.7%
CCCCCCN1CCN(C2CN(Cc3ccc([N+](=O)[O-])cc3)S(=O)(=O)C2)CC1 (stereo unspecified) | -112.3* | -1.3% | -96.1* | / | 6.8 | -41.3%
COc1cc([C@@H]2CC=C(C(=O)O)[C@H](c3ccc(C)cc3)N2S(=O)(=O)c2ccc(C)cc2)cc(OC)c1OC | 11.4 | -3.6% | -8.4 | / | / | i
COc1ccc(S(=O)(=O)c2c(Nc3c(C)cccc3C)sc(C(=O)c3ccc4c(c3)OCO4)c2N)cc1 | / | -5.7% | / | -0.1% | -5.2 | i
CCOC(=O)CC(NC(=O)CCc1c(C)nc2nc(C)nn2c1C)c1ccc(OC(C)C)cc1 (stereo unspecified) | / | -4.9% | -5.5 | 17.8µM* | -5.6 | i
O=C(CN1C(=O)COc2ccc(Cl)cc21)NC1CC1 | 13.9 | 4.4% | 1.7 | -1.2% | -5.1 | i
COc1ccc(/C(O)=C2/C(=O)C(=O)N(Cc3cccnc3)C2c2ccncc2)cc1F (stereo unspecified) | -14.2 | -3.5% | 0.6 | 6.3% | 9.7 | i
CCOCCCN(Cc1cc2cc(C)cc(C)c2[nH]c1=O)C(=O)N(CC)CC | -14.1 | -2.0% | -1.7 | 2.0% | -3.6 | i
CS(=O)(=O)NCc1ccc(C(=O)NC2CCCCC2)cc1 | -5.6 | -0.9% | -4.5 | -0.4% | -0.9 | i
CCN(CC)S(=O)(=O)c1ccc2c(c1)N(CC(=O)Nc1c(C)cccc1C)C(=O)CO2 | / | / | / | -0.5% | 3.4 | -6.0%
